A short description of experiment [1]: loss of swimming-algae plug formation – whole organism, Chlamydomonas reinhardtii, WT vs cilia-less mutant, absorbance, 96-well, primary screen (AID 463189).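 Also: 0% = wild type cc124 cells in DMSO and 100% = ciliumless bld1 mutant cells.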 The note with it: Chlamydomonas reinhardtii gravitaxis, OD600 absorbance, 2 days; at 10 µM; stronger effect = higher value.
The nature of experiment [2]: reduction of polyQ htt aggregates in cells – imaging, exon1htt(103Q)mCFP cells, high-content imaging, primary screen (AID 483;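 active = visual image review flags a hit and inhibition of aggregation exceeds 20%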;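 also: compound exposure lasted 3 days before fixation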;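 as to nuclei count: percent of the per-plate median nuclei count of sample wells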). Particulars: exon1htt(103Q)mCFP cell line, aggregate imaging, at 2 µM; inhibition of aggregation: stronger effect = higher value; nuclei count: measured here: cell count, toxicity.
Experiment [3] in a line: endothelial E-selectin expression blockers – imaging, HUVEC, immunofluorescence, MLSMR starter and 10KST1 sets, primary screen (AID 487;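 active = visually confirmed hit in the image check and inhibition above 20%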;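 as to inhibition: signal is fraction of cell area covered by stained E-selectin grains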;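 as to nuclei count: 100% = median nuclei count of all wells on the same plate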). Particulars: HUVEC TNFalpha-induced E-selectin immunofluorescence imaging, at 2 µM; inhibition: stronger effect = higher value; nuclei count: measured here: cell number, toxicity.
The nature of experiment [4]: Primary imaging screen for DUSP6 inhibitors that restore phospho-Erk in transfected HeLa cells, chemical complementation (AID 609;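 active = compounds giving at least 50% inhibition in the cell-based MKP-3 phosphatase rescue imaging test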;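 as to inhibition: phospho-Erk level distribution per well compared with pooled transfected vehicle control wells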). The note with it: HeLa MKP-3 transfected, phospho-Erk imaging KS statistic, at 10 µM, cells stimulated with TPA for 15 min.
The target of experiment [5] is Dual specificity protein phosphatase 6 (Homo sapiens) (UniProt Q16828). Described as above. Particulars: HeLa MKP-3 transfected, phospho-Erk imaging KS statistic; at 10 µM; stronger effect = higher value; cells stimulated with TPA for 15 min.
Sequence of Dual specificity protein phosphatase 6 (Homo sapiens) (Q16828 whole entry, looked up): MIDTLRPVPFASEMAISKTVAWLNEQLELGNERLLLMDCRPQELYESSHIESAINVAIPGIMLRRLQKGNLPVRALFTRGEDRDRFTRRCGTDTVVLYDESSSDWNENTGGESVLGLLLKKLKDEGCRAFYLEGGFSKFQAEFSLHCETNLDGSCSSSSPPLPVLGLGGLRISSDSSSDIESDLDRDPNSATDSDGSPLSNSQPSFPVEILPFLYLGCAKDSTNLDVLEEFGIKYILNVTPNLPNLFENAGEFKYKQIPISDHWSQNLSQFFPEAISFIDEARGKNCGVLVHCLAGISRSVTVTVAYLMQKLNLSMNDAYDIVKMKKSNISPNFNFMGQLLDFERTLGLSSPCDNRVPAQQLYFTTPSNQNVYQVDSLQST
Experiment [6] deals with Voltage-gated potassium channel subunit beta-2 (Rattus norvegicus) (UniProt P62483). Kind of experiment: inhibitors of rat Kvbeta2 reductase activity – biochemical, NADPH fluorescence, primary screen (AID 622;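 active = fluorescence slope higher than the sample average by over 3 SD, cut at about -0.22 in these data, passing the limit was not always enough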;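 also: slope of raw intensity against log time taken from 70 to 1610 s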). Particulars: recombinant KvBeta, 4-cyanobenzaldehyde reduction, at 10 µM, stronger effect = higher value.
Sequence of Voltage-gated potassium channel subunit beta-2 (Rattus norvegicus) (P62483 whole entry, looked up): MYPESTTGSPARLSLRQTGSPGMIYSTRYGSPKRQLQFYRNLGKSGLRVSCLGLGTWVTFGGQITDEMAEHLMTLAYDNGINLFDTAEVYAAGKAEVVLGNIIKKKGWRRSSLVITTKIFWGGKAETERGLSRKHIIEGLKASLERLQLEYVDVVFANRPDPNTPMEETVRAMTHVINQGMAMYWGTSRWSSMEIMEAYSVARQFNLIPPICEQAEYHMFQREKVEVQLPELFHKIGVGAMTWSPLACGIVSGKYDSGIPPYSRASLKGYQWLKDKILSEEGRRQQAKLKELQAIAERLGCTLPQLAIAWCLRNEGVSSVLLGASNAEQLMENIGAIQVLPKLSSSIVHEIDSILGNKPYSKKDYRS
Experiment [7] has the same target. Put plainly: enhancers of rat Kvbeta2 NADPH turnover – biochemical, NADPH fluorescence, primary screen (AID 623;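 active = NADPH fluorescence slope more negative than the mean of all samples by about 3 SD, 99.7% confidence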;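 also: fluorescence intensity change per second fitted from 20 to 320 s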). Particulars: Recombinant KvBeta, NADPH fluorescence decrease slope, 10 min; at 10 µM; stronger effect = lower value.
For experiment [8], the target named is Alpha-2C adrenergic receptor (Homo sapiens) (UniProt P18825). Put plainly: compounds altering alpha2C-coupled GIRK flux – cell-based, HEK293 alpha2C/GIRK1/2, thallium flux, primary screen (AID 624;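 active = fluorescence slope after compound addition differing from the mean of all screened samples at 99.7% confidence, in either direction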;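 also: slope of fluorescence ratio to pre-addition baseline per second over 15 to 24 s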). Particulars: thallium flux BTC fluorescence, at 10 µM, actives lie on both sides.
Sequence of Alpha-2C adrenergic receptor (Homo sapiens) (P18825 whole entry, looked up): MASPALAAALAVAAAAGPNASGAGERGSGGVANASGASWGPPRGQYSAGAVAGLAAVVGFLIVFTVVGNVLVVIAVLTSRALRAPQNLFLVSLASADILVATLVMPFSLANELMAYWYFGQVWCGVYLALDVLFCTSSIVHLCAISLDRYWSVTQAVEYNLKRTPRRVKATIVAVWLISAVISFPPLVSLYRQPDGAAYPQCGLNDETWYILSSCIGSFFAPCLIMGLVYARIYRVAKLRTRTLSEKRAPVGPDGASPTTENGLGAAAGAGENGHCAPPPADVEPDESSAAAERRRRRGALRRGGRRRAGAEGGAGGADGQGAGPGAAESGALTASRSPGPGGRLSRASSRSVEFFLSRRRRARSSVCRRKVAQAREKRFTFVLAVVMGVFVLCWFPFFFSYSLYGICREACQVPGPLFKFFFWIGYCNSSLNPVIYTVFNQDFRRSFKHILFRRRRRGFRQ
The nature of experiment [9]: inhibitors of larval lipid processing in zebrafish, primary screen, whole organism, PED6 fluorescence, gall bladder and intestine (AID 686;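 active = a full or partial loss of lipid-probe fluorescence in the fish gall bladder, intestine or both, judged by eye; inactive = no fluorescence loss, or compound toxic to the fish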;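 also: larvae 5 to 7 days old with five fish per well; signal comes from phospholipase A2 cleavage of quenched PED6 carried via bile; overnight exposure to compound and PED6 before scoring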). The note with it: Zebrafish larvae PED6 lipid processing, fluorescence scoring; screened at 20 µM (by protocol).
The nature of experiment [10]: blockers of RIG-like receptor reporter activation – cell-based, Sendai virus stimulus, luciferase, 10K MLSCN set, TLR/RLR signaling modifier project, primary screen (AID 602276;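 active = inhibition at or above 50% at 10 µM; inactive = inhibition below 50%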;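 also: firefly luciferase from ISG56 promoter only with Renilla not read in this screen; 0% = Sendai virus plus DMSO and 100% = medium plus DMSO without virus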). The note with it: HEK293 RL24 IRF3 luciferase reporter, at 10 µM, stronger effect = higher value.
Experiment [11] is described as follows: TLR3 IRF3 reporter activation blockers – cell-based, poly I:C stimulus, luciferase, 10K MLSCN set, primary screen (AID 602277;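 active = inhibition of the reporter signal at or above 50%; inactive = inhibition below 50%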). Particulars: HEK293-TLR3 RL24 IRF3 luciferase reporter, at 10 µM, stronger effect = higher value.
Setting [12] is: measured here: cell density z-score.
[13] abbreviates: measured here: nuclear c-Myc green intensity z-score.
Where [14] appears, read: measured here: nuclear pErk red intensity z-score, stronger effect = higher value.

“And” between values parts separate entries of the source, which are not always exact repeats. Identical values can stand only once. The source made the active and inactive calls.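 The calls were made as follows, unless noted: active = inhibition at or above 50% relative to wild type and mutant plate controls; inactive = inhibition below 50%.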

Regarding `CCCC(=O)NCCc1c2n(c3ccc(OC)cc13)CCCc1ccccc1-2`, the inhibition in experiment [1] was 5.19% (inactive).

Take `N[C@@H](CCC(=O)N[C@H](CSN=O)C(=O)NCC(=O)O)C(=O)O`: the inhibition in experiment [1] is 3.12% (inactive).

Regarding `COc1ccc(CCN(C)CCc2ccc(OC)c(OC)c2)cc1OC`, the inhibition in [1] was 11.9% (inactive).

Consider `O=C1c2c(O)ccc(O)c2C(=O)c2c(NCCNCCO)ccc(NCCNCCO)c21`, for which the inhibition in experiment [1] was 28.8% (inactive).

`O=C(O)CCc1nc(-c2ccccc2)c(-c2ccccc2)o1`: in [1], the inhibition was 7.1% (inactive).

As for `O=c1[nH]cnc2[nH]ncc12`, the inhibition in experiment [1] was 6.04% (inactive).

Turning to `FC(F)(F)c1cc(CO[C@H]2CCCN[C@H]2c2ccccc2)cc(C(F)(F)F)c1`, the inhibition in [1] was 14.5% (inactive).

As for `COc1ccccc1NC(=O)Nc1nc(-c2cccnc2)nc2ccccc12`, the inhibition in [1] is -0.831% (inactive).

On to `CC(COc1ccc(/C=C/c2ccccc2)cc1)[N+](C)(C)C` (configuration not stated), for which the inhibition in experiment [1] is 52% (active).

Take `Cc1cn[nH]c1`: the inhibition in [1] is 7.85% (inactive).

In the case of `C[N+](C)(C)CCCCCC[N+](C)(C)C`, the inhibition in [1] was 5.27% (inactive) and -2.94% (inactive).

For the molecule `CC(N)=NCCC[C@H](N)C(=O)O`, the inhibition in [1] was 5.15% (inactive).

As for `S=C(S)N1CCCC1`, the inhibition in [1] was 21.2% (inactive).

For the molecule `N[C@@H](Cc1cc(I)c(Oc2ccc(O)c(I)c2)c(I)c1)C(=O)O`, the inhibition of aggregation in [2] was 2.4% (inactive). In addition, the nuclei count in [2] is 100%; in experiment [3] it was 107%. In addition, the inhibition in experiment [3] is -50.6% (inactive); in [5] it was 9.37% (inactive); in experiment [1] it was 36.6% (inactive); in experiment [10], 20.4% (inactive); in [11], 29.6% (inactive). Also, the values for the z-score in [4] (setting [12]), in experiment [4] (setting [13]) and in experiment [4] (setting [14]) were 1.52, -0.0364 and -0.441, respectively. In addition, the fluorescence slope in experiment [6] was -0.512 (inactive). Further, in experiment [7], the NADPH fluorescence slope is -3.3e-05 (inactive). Moreover, the slope in experiment [8] is 0.00387 (inactive). Moreover, the molecule was classed as inactive in experiment [9].

`CN(C)CCC(c1ccc(Br)cc1)c1ccccn1` (configuration not stated): the inhibition of aggregation in [2] is -6% (inactive). The nuclei count in experiment [2] was 111%; in experiment [3], 109%. Moreover, the inhibition in [3] was -39% (inactive); in experiment [5] it was -6.41% (inactive); in experiment [1], 0.349% (inactive) and -9.79% (inactive); in experiment [10], 5.43% (inactive); in experiment [11] it was 31.9% (inactive). Also, the z-score in experiment [4] (setting [12]) was -1.33; in experiment [4] (setting [13]) it was -0.476; in experiment [4] (setting [14]), 0.326. Further, the fluorescence slope in experiment [6] was -0.467 (inactive). The NADPH fluorescence slope in experiment [7] is -6.3e-05 (inactive). In experiment [8], the slope is 0.00532 (inactive). Moreover, the outcome in experiment [9] was inactive.

As to `CCOC(=O)C1=C(C)NC(C)=C(C(=O)OC)C1c1cccc([N+](=O)[O-])c1` (configuration not stated), the inhibition of aggregation in [2] is -10.5% (inactive). Further, the results for the nuclei count in experiment [2] and in experiment [3] were 97.3% and 103%, respectively. Also, the inhibition in [3] was -50.3% (inactive); in experiment [5], 19% (inactive); in experiment [1] it was 5.78% (inactive) and 6.95% (inactive); in experiment [10], 12.9% (inactive); in experiment [11], 43.8% (inactive). In addition, the z-score in [4] (setting [12]) came out at 1.1; in experiment [4] (setting [13]) it was 0.446; in experiment [4] (setting [14]), 0.0067. Further, the fluorescence slope in experiment [6] is -0.475 (inactive). Moreover, the NADPH fluorescence slope in experiment [7] is -2e-05 (inactive). Further, the slope in experiment [8] was 0.00369 (inactive).

As to `OCCOCCN1CCN(C(c2ccccc2)c2ccc(Cl)cc2)CC1` (configuration not stated), the inhibition of aggregation in experiment [2] was 2.8% (inactive). Further, the nuclei count stood at 101% in experiment [2] and 139% in experiment [3]. Moreover, the inhibition in experiment [3] is -65.7% (inactive); in [5] it was -0.828% (inactive); in [1], -13.4% (inactive); in experiment [10], 14.5% (inactive); in experiment [11], 34.4% (inactive). For the same molecule, the results for the z-score in [4] (setting [12]), in [4] (setting [13]) and in experiment [4] (setting [14]) were -1.36, 1.18 and 1.19, respectively. For the same molecule, the fluorescence slope in experiment [6] was -0.46 (inactive). Also, in experiment [7], the NADPH fluorescence slope was 2.2e-05 (inactive). Besides, the slope in experiment [8] is 0.00446 (inactive). The result in experiment [9] was inactive.

Take `C=C(CC)C(=O)c1ccc(OCC(=O)O)c(Cl)c1Cl`: the inhibition of aggregation in [2] is 19.4% (inactive). For the same molecule, the nuclei count stood at 108% in experiment [2] and 120% in experiment [3]. Besides, the inhibition in experiment [3] is -32.5% (inactive); in experiment [5], 5.42% (inactive); in [1], -3.46% (inactive); in experiment [10] it was 17.1% (inactive); in experiment [11] it was 39.1% (inactive). For the same molecule, the z-score is -0.0756 in experiment [4] (setting [12]), -0.0149 in experiment [4] (setting [13]) and 0.974 in experiment [4] (setting [14]). The fluorescence slope in [6] is -0.476 (inactive). The NADPH fluorescence slope in [7] is -8e-05 (inactive). Further, the slope in experiment [8] is 0.00538 (inactive). Moreover, in experiment [9], the result was inactive.

On to `Oc1c(I)cc(Cl)c2cccnc12`, for which, in experiment [2], the inhibition of aggregation was -1.7% (inactive). In addition, the nuclei count in experiment [2] amounted to 76.8%; in [3] it was 108%. The inhibition is -52% (inactive) in experiment [3]; 23.4% (inactive) in experiment [5]; -0.595% (inactive) in experiment [1]; 0.651% (inactive) in [10]; 31.6% (inactive) in experiment [11]. For the same molecule, the z-score in experiment [4] (setting [12]) is -0.367; in [4] (setting [13]) it was 0.593; in experiment [4] (setting [14]), -0.324. For the same molecule, the fluorescence slope in experiment [6] is -0.459 (inactive). For the same molecule, the NADPH fluorescence slope in [7] was -3.6e-05 (inactive). In addition, the slope in experiment [8] was 0.00439 (inactive). Further, the result in experiment [9] was inactive.
